Outcome data for three compounds are collected here from PubChem BioAssay AID1053124 (Broad Institute, 2014).

Each structure is given as a SMILES string. Measured potencies and affinities stand elsewhere. Activity calls are given as the source filed them.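 How the source made its calls: active means cell killing whose fitted half-effect concentration is at most twice the top valid dose tested; inconclusive means flat curve with 30 to 70% killing, or a poor fit; inactive means effect in the rising direction, plus the rest.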

The nature of this test: A549 cell cytotoxicity, dose response, cytotoxicity control, ATP luminescence, cherry-pick, set 2 (AID 1053124).

In the case of `N#CC1=C(N)Oc2cc(O)ccc2C1c1ccc2c(c1)OCO2` (stereo not drawn), the call was inactive.

With `CC(C)OP(=O)(O)NC(=O)c1ccccc1`, the outcome was inactive. As for `CC12CC(c3ccccc3O1)C(C(=O)OCc1ccccc1)C(=O)N2` (stereo not drawn), the call was inactive.
